# In PubChem BioAssay (NCI):
# This is part of a sample that, as a whole, favours compounds with a hit. Of some 83,000 tested, about 20% had one in any assay.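 Cells were grown in 96-well plates and exposed to the test compound at a single concentration for 48 hours; results are reported as percent growth, with values below 10 considered active.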 A number with no mark means an inactive call. Activity calls are given as the source filed them.
# Experiments:
# Experiment in all cases: NCI-60 one-dose screen, 48 h (100 = growth as untreated, 0 = no growth, -100 = all killed)
# Conditions in all cases: 10 µM unless noted
# [1] = system: SK-MEL-2 melanoma
# [2] = system: EKVX NSCLC
# [3] = system: SN12C renal
# [4] = system: UO-31 renal
# [5] = system: TK-10 renal
# [6] = system: ACHN renal
# [7] = system: CAKI-1 renal
# [8] = system: A498 renal
# [9] = system: CCRF-CEM leukemia
# [10] = system: MOLT-4 leukemia
# [11] = system: SR leukemia
# [12] = system: RPMI-8226 leukemia
# [13] = system: OVCAR-8 ovarian
# [14] = system: OVCAR-5 ovarian
# [15] = system: OVCAR-4 ovarian
# [16] = system: SK-OV-3 ovarian
# [17] = system: IGROV1 ovarian
# [18] = system: OVCAR-3 ovarian
# [19] = system: NCI/ADR-RES ovarian
# [20] = system: HS 578T breast
SMILES,growth [1],growth [2],growth [3],growth [4],growth [5],growth [6],growth [7],growth [8],growth [9],growth [10],growth [11],growth [12],growth [13],growth [14],growth [15],growth [16],growth [17],growth [18],growth [19],growth [20]
Nc1cc2c(cc1Cl)C(=O)c1ccccc1C2=O,111%,42.5%,34%,-15% (active),33.8%,3.29% (active),41.5%,103%,80.5%,85.8%,59.8%,51.1%,21.7%,58.5%,9.39% (active),39.1%,35.5%,62.3%,24.1%,–
CCC12OC(COc3ccccc3)CN1CCN2c1ccccc1 (configuration not stated),99.4% [100 µM],95.2% [100 µM],96.1% [100 µM],75.2% [100 µM],146% [100 µM],97.3% [100 µM],89% [100 µM],107% [100 µM],101% [100 µM],94.5% [100 µM],96.9% [100 µM],94.4% [100 µM],96.5% [100 µM],98% [100 µM],95.5% [100 µM],106% [100 µM],93.4% [100 µM],110% [100 µM],100% [100 µM],99.1% [100 µM]
C/C(=N\Nc1ccc([N+](=O)[O-])cc1[N+](=O)[O-])c1ccc(Br)cc1,97.4%,96.4%,96.2%,85%,105%,105%,98.1%,102%,96.5%,104%,84.4%,93.1%,96.8%,123%,105%,108%,110%,99.7%,106%,–
COc1cc(CC#N)c([N+](=O)[O-])cc1OC,109%,111%,104%,96%,101%,109%,102%,107%,103%,94.6%,91.2%,109%,98.2%,111%,128%,111%,95.6%,109%,105%,–
CCNc1ncnc2[nH]ncc12,101%,88.6%,96.9%,99.7%,102%,98.2%,93%,96.9%,30.1%,134%,143%,73.9%,72.3%,104%,108%,109%,124%,112%,105%,109%
c1ccc(Oc2c3ccccc3nc3ccccc23)cc1,39.9%,62.1%,24.3%,43.8%,57.6%,31.9%,-20.4% (active),33%,14.2%,14.5%,-0.679% (active),-20.9% (active),23.7%,35.3%,15%,39%,-9.18% (active),-3.62% (active),47.6%,12.2%
CCN(CC)c1ccc2nc3ccc(N=Nc4ccc(N(C)C)cc4)cc3[n+](-c3ccccc3)c2c1,-37.1% (active),-75.2% (active),-49.5% (active),-55.1% (active),5.74% (active),-79.4% (active),-27.8% (active),-25.1% (active),-21% (active),-20.1% (active),-18.3% (active),-23.6% (active),5.08% (active),-58.2% (active),-100% (active),-8.27% (active),14.5%,-30.6% (active),0.224% (active),–
c1ccc2c(NCCCN3CCN(CCCNc4c5ccccc5nc5ccccc45)CC3)c3ccccc3nc2c1,-76.8% [100 µM] (active),-48.6% [100 µM] (active),-35.9% [100 µM] (active),-27.6% [100 µM] (active),-9.59% [100 µM] (active),-60.9% [100 µM] (active),-15.5% [100 µM] (active),-31.9% [100 µM] (active),-0.0236% [100 µM] (active),-5.28% [100 µM] (active),-3.4% [100 µM] (active),-9.92% [100 µM] (active),-37.8% [100 µM] (active),-31.3% [100 µM] (active),-48.8% [100 µM] (active),-28.4% [100 µM] (active),-31.6% [100 µM] (active),-34.4% [100 µM] (active),35.7% [100 µM],–
CCCNS(=O)(=O)c1ccc(Cl)cc1,106%,91.6%,103%,89.9%,106%,102%,93.8%,98.9%,100%,113%,98.9%,99.7%,104%,110%,102%,99.6%,105%,109%,101%,88.1%
COc1ccc2c(ccc[n+]2C)c1,103%,84.7%,104%,86.5%,102%,98.5%,96.4%,107%,98.3%,111%,115%,85.4%,94.8%,99.9%,91.9%,107%,85.3%,82.7%,106%,80.2%
O=C(O)c1ccccc1Cc1ccc2c(c1)CCCC2,113%,119%,102%,73.1%,103%,104%,98.5%,107%,106%,97.9%,106%,108%,105%,104%,111%,111%,99.5%,111%,115%,–
Cc1onc(-c2c(F)cccc2Cl)c1-c1ncc(-c2ccc(Br)cc2)o1,74.8%,46%,34%,-0.651% (active),46.8%,32.8%,33.1%,86.4%,39.5%,16.9%,13.7%,22.6%,38.3%,70%,48%,66.1%,36.8%,43.6%,31.1%,66.6%
Cn1c(=O)c2[nH]c(CC(=O)O)nc2n(C)c1=O,105%,101%,104%,93.5%,102%,111%,102%,98.4%,106%,103%,99.3%,108%,102%,106%,118%,106%,103%,108%,102%,107%
Clc1ncnc2nc[nH]c12,118%,101%,93.4%,77.2%,107%,96.2%,108%,101%,103%,100%,102%,88.8%,102%,101%,103%,–,–,98.1%,103%,98%
O=C(Nc1c(Cl)cc(Cl)cc1Cl)ON=C1CCCCC1,107%,105%,98.4%,90.2%,100%,102%,97.2%,105%,102%,109%,98.4%,105%,104%,96.4%,108%,114%,109%,105%,109%,–
O=Cc1ccc(O)c(O)c1,103%,103%,94.9%,84.2%,107%,114%,112%,88.4%,57.8%,80.5%,82.9%,87.5%,95.8%,96.2%,97.1%,–,88.8%,96.3%,93.1%,133%
CC(C)NC(=O)OCc1c(COC(=O)NC(C)C)c(-c2ccc(Cl)cc2)n2c1CCC2,94.4%,76.6%,38.2%,50.6%,57.6%,11.1%,6.56% (active),44.5%,51.5%,21.9%,2.94% (active),93.4%,63.3%,85.1%,–,40.8%,70.3%,66%,46.5%,73.6%

SMILES,growth [1],growth [2],growth [3],growth [4],growth [5],growth [6],growth [7],growth [8],growth [9],growth [10],growth [11],growth [12],growth [13],growth [14],growth [15],growth [16],growth [17],growth [18],growth [19],growth [20]
COc1ccc(C(=O)C(=O)c2ccccc2)cc1,110%,102%,98.7%,95.3%,108%,101%,99.9%,97.5%,-54.2% (active),101%,95.9%,103%,105%,101%,100%,103%,102%,108%,104%,–
COc1ccc(/C=C\C(=O)/C=C/c2ccc(OC)cc2)cc1,123%,93.2%,90.3%,69.1%,116%,95.5%,87.5%,174%,37.4%,68.2%,17.7%,-20% (active),101%,107%,88.6%,104%,92.3%,85.1%,99.2%,–
CN(C)c1ccc(/C=C/C(=O)c2ccc(NC(N)=O)cc2)cc1,103%,89.3%,93.3%,68.3%,97.7%,103%,87.8%,115%,92.8%,91.7%,61.2%,63.8%,94.1%,99.8%,94%,105%,99.7%,109%,102%,–
Cc1ccc(O)c(N)c1,112%,136%,107%,87.9%,127%,97%,215%,127%,78.7%,123%,113%,55.7%,104%,115%,111%,–,–,118%,107%,106%
N#C/C(=C\NC(=S)N=Nc1c(O)[nH]c2ccccc12)c1nc2ccccc2s1,105%,99.3%,110%,79.2%,140%,89.6%,96.2%,89%,93.4%,99.4%,77.3%,97%,96%,105%,–,92.8%,85.4%,103%,103%,94.6%
C=C(c1ccc(N(C)C)cc1)c1ccc(N(C)C)cc1,-8.02% (active),6.55% (active),1.84% (active),28.8%,58.2%,36.1%,22.2%,78.8%,-14.1% (active),5.78% (active),11.8%,7.06% (active),-5.66% (active),16%,48.9%,27.4%,25.4%,-33% (active),-35.5% (active),–
CNc1ccccc1C(N)=O,103%,98.4%,94.8%,75.5%,105%,97.1%,81.4%,121%,102%,117%,109%,110%,103%,117%,109%,107%,100%,114%,97.9%,–
O=C1NC(=O)/C(=C\c2ccncc2)N1,104%,95.5%,95.9%,95.5%,105%,97.9%,100%,94.1%,105%,111%,92.2%,103%,103%,98.3%,98.6%,99.2%,109%,94.3%,103%,95%
Oc1cccc(CNC2CCCCC2)c1,115%,115%,106%,86.6%,105%,107%,106%,136%,107%,106%,102%,104%,110%,108%,126%,109%,108%,119%,110%,–
C/C(Cc1ccccc1)=N\O,104%,116%,107%,102%,103%,106%,115%,103%,-29.9% (active),5.17% (active),101%,83.3%,107%,107%,117%,128%,–,105%,107%,–
CCCC1OC(c2ccco2)OCC1CC (configuration not stated),97.7%,96.4%,98.4%,77.6%,97.1%,105%,88.2%,94.6%,93%,89.3%,106%,–,101%,100%,115%,113%,95.1%,109%,107%,118%
c1cc(CNCCNCc2ccncc2)ccn1,104%,99.6%,98.5%,83.7%,105%,109%,91.3%,116%,89.5%,84.1%,130%,97.1%,97%,115%,–,104%,113%,118%,108%,113%
CC1(c2ccccc2)CO1 (configuration not stated),107%,111%,107%,85.8%,102%,102%,107%,131%,97.7%,99.6%,104%,103%,102%,97.5%,–,107%,100%,114%,113%,97.4%
CCOc1ccncc1[N+](=O)[O-],104%,104%,110%,99.9%,104%,115%,103%,121%,109%,102%,102%,112%,97.5%,–,116%,110%,118%,106%,106%,112%
O=C(NCc1ccccc1)c1cccc([N+](=O)[O-])c1,104%,102%,104%,70.1%,99.6%,102%,102%,82.3%,90.9%,102%,92.4%,91%,97.2%,–,111%,108%,101%,106%,104%,91.2%
CCCCCC/C=C\CCCCCCCCCc1cc(O)cc(OC)c1O,-25.5% (active),14.5%,8.94% (active),-19.1% (active),24.3%,12.7%,-29.1% (active),-18.5% (active),-0.181% (active),2.69% (active),0.217% (active),-7.09% (active),-26.1% (active),–,-19.5% (active),6.17% (active),-45.4% (active),13.6%,-5.84% (active),44.9%
